# Screening data from PubChem.
# An excerpt weighted towards active compounds, which were near 10% of everything screened.
# HP1b chromo inh – HTS for Inhibitors of HP1-beta Chromodomain Interactions with Methylated Histone Tails. Chromobox protein homolog 1 (Homo sapiens), P83916. AlphaScreen HP1-beta / biotin-H3K9me3 peptide binding. Potency, µM (doses to about 114 µM), inactives show top-dose activity change, negative = inhibition, usual class: inhibitors. 0.56% of 390,000 active. AID 540317, 2011; also: potency is read from the fitted curve at half-maximal effect; nearly all actives have a fitted effect of over 70% in size
# Target sequence (P83916 whole entry, looked up): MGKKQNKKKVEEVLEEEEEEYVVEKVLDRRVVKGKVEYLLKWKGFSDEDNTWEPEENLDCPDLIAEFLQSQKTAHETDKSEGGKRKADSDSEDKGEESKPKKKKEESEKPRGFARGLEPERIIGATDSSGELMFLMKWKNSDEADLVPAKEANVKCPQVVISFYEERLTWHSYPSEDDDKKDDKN
#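 AlphaScreen: HP1-beta (50 nM) preformed 30 min with biotin-H3(1-18)K9me3 peptide (50 nM) in PBS pH 7.4, 0.01% Tween-20. Compound added for 30 min at RT, then streptavidin donor/nickel chelate acceptor beads (10 ug/mL) for 30 min.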
# CtBP-E1A inh – qHTS Assay for Inhibitors of the CtBP/E1A Interaction; AlphaScreen GST-E1A/His-CtBP binding, 1536-well; stronger effect = lower value; 0.49% of 340,000 active; AID 651724, 2012; activity change, % (test concentration not listed); CtBP / adenovirus E1A interaction (AlphaScreen); in the data active = activity change below about -65%; inconclusive = mostly about -30% to -63%; also: % is scaled to controls: 0 for no effect and ±100 for the full control effect
#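 In 5 uL wells, 23 nL compound meets equimolar GST-E1A and His-CtBP (5X stock 125 nM each) for 2 h, 37 °C. Beads (5X, 50 ug/mL) then 1 h, 37 °C, dark.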
# BAZ2B block – qHTS Assay for Inhibitors of BAZ2B; AlphaScreen BAZ2B-H3K14Ac peptide displacement; Potency, µM (highest dose often 114 µM), without a hit: at the top dose activity change, negative = inhibition, usual class: inhibitors; 4.4% of 360,000 active; AID 504333, 2011; also: potency is read from the fitted curve at half-maximal effect; % is scaled to controls: 0 for no effect and ±100 for the full control effect; nearly all actives have a fitted effect of over 60% in size
#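 Inhibition is scored as reduced AlphaScreen emission. The BAZ2B/b-H3(5-23)K14Ac complex (50 nM each) in PBS pH 7.4, 0.01% Tween-20 meets compound (up to 110 uM) for 30 min at RT before bead addition.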
# Six1-Eya2 inh – qHTS Assay for Inhibitors of the Six1/Eya2 Interaction; activity change, % (concentration not given with the values); AlphaScreen GST-Six1/His-Eya2 binding, biochemical; stronger effect = lower value; 0.56% of 360,000 active; in the data active = activity change below about -65%; inconclusive = mostly about -30% to -63%; also: % is scaled to controls: 0 for no effect and ±100 for the full control effect
#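 Six1/Eya2 binding was read as AlphaScreen signal after compounds were pinned into GST-Six1 plus His-tagged Eya2 (5X stock 250/500 nM) in pH 8.0 Tris/NaCl/TCEP buffer, beads added, then incubated 1 h, 37 C, dark.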
# JMJD2A Tudor – qHTS Assay for Inhibitors of JMJD2A-Tudor Domain | 4.4% of 390,000 active | Potency, µM (titrated, usually from 114 µM), for the others: at the top dose activity change, negative = inhibition, most hits filed as inhibitors | AlphaScreen JMJD2A-Tudor / H3K4me3 peptide binding; also: potency is read from the fitted curve at half-maximal effect; % is scaled to controls: 0 for no effect and ±100 for the full control effect; nearly all actives have a fitted effect of over 50% in size
# G9a block – qHTS Assay for Inhibitors of Histone Lysine Methyltransferase G9a. Histone-lysine N-methyltransferase EHMT2 (Homo sapiens), Q96KQ7. 8.8% of 350,000 active. AID 504332, 2011. G9a H3K9 monomethylation, AlphaScreen, 2 h. Potency, µM (titrated, usually from 102 µM), for the others: at the highest dose activity, negative = inhibition, hits mostly inhibitors; also: potency is read from the fitted curve at half-maximal effect; % is scaled to controls: 0 for no effect and ±100 for the full control effect; nearly all actives have a fitted effect of over 75% in size
# Target sequence (Q96KQ7 913-1193 limits assumed): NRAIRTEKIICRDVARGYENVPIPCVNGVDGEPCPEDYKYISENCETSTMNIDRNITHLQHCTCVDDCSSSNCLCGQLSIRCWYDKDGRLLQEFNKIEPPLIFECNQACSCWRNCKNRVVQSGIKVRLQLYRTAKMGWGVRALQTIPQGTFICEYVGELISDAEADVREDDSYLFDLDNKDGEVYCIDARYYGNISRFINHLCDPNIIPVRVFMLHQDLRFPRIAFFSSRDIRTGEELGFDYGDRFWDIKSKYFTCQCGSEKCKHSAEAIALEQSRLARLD
#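 Using a bead-based AlphaScreen, monomethylated H3K9 product from 2 h room-temperature reactions (G9a 20 nM, peptide 500 nM, SAM 20 uM) was detected with 0.5 ug/mL rabbit anti-H3K9me1 antibody.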
# * hit, by the source's call; ? = inconclusive; . = no result given; ! = not confirmed by another sample; [ ] = dose if it differs, or a comment. Unless noted, calls follow the shape of the dose curve; as a rule, active = well fitted inhibition curve with a large enough effect; inconclusive = small, poorly fitted or top-dose-only effect; inactive = no such curve, though single readings can be large or run the other way.
SMILES,HP1b chromo inh,CtBP-E1A inh,BAZ2B block,Six1-Eya2 inh,JMJD2A Tudor,G9a block
Cc1nn(-c2ccccc2)c(C)c1C(=O)OCC(=O)Nc1ccc2c(c1)OCO2,-2.2%,-14.3,-7.1%,-8.2,?,79.4µM*
CCn1c(SCC(=O)c2ccc(Cl)cc2)nnc1-c1ccoc1C,-26.2%,-1.5,3.6%,-0.6,50.1µM*,52.5%[59 µM]
Cc1cccc(C(=O)OCC(=O)N(CC(C)C)c2c(N)n(Cc3ccccc3)c(=O)[nH]c2=O)c1C,7.0%,-20.0,12.0%,6.6,-6.9%,?
COc1ccc(-n2c(=S)[nH]c3cc(C(=O)NCc4ccccc4)ccc3c2=O)c(OC)c1,27.6%,-18.2,0.0%,-8.4,-9.5%,22.4µM*
CN1CCc2c1nc1ccccc1c2N (tested in a mixture with another compound),35.5%,-4.2,20.2%,-16.3,-9.5%,79.4µM*
Cc1cc(N=Nc2ccc(C)c(N=Nc3cc(C)c(N)cc3N)c2)c(N)cc1N,?,.,39.8µM*,?,50.1µM*,39.8µM*
CC(=O)Nc1ccccc1OCc1cc(=O)n2c(C)csc2n1,45.3%,.,-3.4%,.,-4.0%,2.5%[59 µM]
COc1ccccc1CNC(=O)CNCCc1ccc(OC)c(OC)c1,?,3.0,50.1µM*,-0.1,22.4µM*,.
CC(c1nc2ccccc2c(=O)[nH]1)N1CCOCC1 (stereo not drawn),-0.7%,4.2,-23.9%,-2.1,-18.8%,38.6%[12.7 µM]
CCCN1CCN(CCCNC(=S)Nc2ccc3nc(N4CCN(CC)CC4)cc(C)c3c2)CC1,4.0%,2.9,-8.2%,-4.1,-0.7%,35.5µM*
CC(C)(C)c1cc(CCC(=O)N2CCC2)cc(C(C)(C)C)c1O,30.7%,8.6,89.1µM*,11.9,-6.0%,100.1%
COc1cccc(NC(=O)CN(C)CC(=O)Nc2ccccc2-c2ccccc2)c1,?,-9.0,79.4µM*,0.7,22.4µM*,14.1µM*
Cn1c(-c2ccc3c(c2)OCO3)cnc1NC(=O)CCC(=O)NCCc1ccccc1,-18.2%,-5.0,?,-5.6,56.2µM*,-21.0%
CN1CCN(c2ccnc(-c3ccoc3)n2)CC1,.,.,.,.,.,-19.2%[0.501 µM]
COc1ccc(N2CCN(C(=O)c3cc(=O)c4cc(C)c(C)cc4o3)CC2)cc1,6.0%,-7.7,-9.0%,1.9,56.2µM*,6.1%
Cc1ccc(-c2csc(N3CCN(c4cc5c(cc4Cl)nc(C(C)N)n5CCCO)CC3)n2)cc1 (stereo not drawn),34.8%,3.0,-31.3%,4.5,-35.7%,13.3%
COC1CCCCC1Nc1cccc(SC)c1 (stereo not drawn),14.5%,11.0,-18.4%,-9.5,-23.3%,?
O=C(Nc1nnc(S(=O)(=O)N2CCCc3ccccc32)s1)c1ccccc1Br,44.4%,.,-16.5%,.,-0.3%,-29.4%[59 µM]
CC(=C/C(=O)O)/C=C/c1ccc(Cl)o1,70.8µM*,-0.3,50.1µM*,-27.1,-8.2%[11.4 µM],11.2µM*
COc1cc(-c2nc3ccccn3c2/N=C/c2ccc(F)cc2)ccc1O,?,-4.9,?,-9.6,?,35.5µM*
Cc1ccc(C)c(-n2ccnc2SCC(=O)c2c(N)n(C3CC3)c(=O)[nH]c2=O)c1,41.4%,-10.9,-2.3%,2.0,-4.4%,-7.4%[2.33 µM]
COCc1cc(C)nc2c1C(=O)NC(c1ccc(Br)cc1)N2Cc1ccccc1 (stereo not drawn),30.7%,.,-17.2%,.,0.0%,0.2%[59 µM]
O=C(NCc1ccccc1)C(=O)Nc1c2c(nn1-c1ccc(F)cc1)CSC2,32.8%,.,-0.9%,.,-1.3%,17.5%[59 µM]
COc1ccc(CCNC(=O)CN(c2ccc(C)cc2)S(=O)(=O)c2ccc(OC)cc2)cc1,9.0%,.,4.3%,.,-18.0%,-3.4%[59 µM]
COc1nccnc1NS(=O)(=O)c1ccc(NC(=S)NC(=O)c2ccc(F)cc2)cc1,-12.5%,3.3,-38.7%,7.5,-29.1%,?
SMILES,HP1b chromo inh,CtBP-E1A inh,BAZ2B block,Six1-Eya2 inh,JMJD2A Tudor,G9a block
Cc1cc(C(=O)Nc2ccccc2C(F)(F)F)no1,41.7%,12.7,-5.3%,0.8,7.9%,-15.8%[2.33 µM]
O=C(NNc1c(Cl)cncc1Cl)c1cccs1,27.3%,9.5,-9.3%,6.6,5.6%,1.3%
CCCn1nnnc1NC(=O)c1ccc(C)cc1Cl,41.4%,0.0,56.2µM*,2.8,?,22.4µM*
Cc1cccc(Cc2cnc(NC(=O)CN3C(=O)/C(=C/c4ccccc4)SC3=S)s2)c1,?,4.0,?,-4.6,-31.3%,39.8µM*
COc1ccc2c(c1)CC/C(=C\c1ccc(OC)c(Cn3cccn3)c1)C2=O,-7.7%,-14.4,-34.2%,-6.9,-31.1%,?
O=C(CSc1nnnn1-c1ccc(F)cc1)NC1CCCCC1,?,2.7,4.9%,0.7,79.4µM*,-12.7%[12.7 µM]
N#Cc1nc(-c2ccccc2)oc1N1CCN(C(=O)c2ccco2)CC1,-17.7%,0.0,1.8%,8.6,-28.1%,39.8µM*
O=C(CCS(=O)(=O)c1ccc(Br)cc1)N1CCN(c2ccc(F)cc2)CC1,14.1%,.,56.2µM*,-10.5,-9.7%,50.1µM*
COc1ccc(Cn2c(CCC(=O)Nc3ccc(C)cc3)nc3cccnc32)cc1,8.2%,-6.8,-11.9%,4.6,79.4µM*!,1.3%[59 µM]
O=C(CN1CCN(c2ccc(F)cc2)CC1)c1ccc(O)cc1O,3.8%[57 µM],.,?,-4.0,-24.0%,79.4µM*
Nc1nonc1C(=O)NCCNS(=O)(=O)c1ccc(F)cc1,34.4%,-3.4,-1.9%,7.7,-6.4%[57.1 µM],-11.4%
NC(=O)CC(NC(=O)c1ccc(Br)cc1)c1ccc(NC2CCCCCCC2)c([N+](=O)[O-])c1 (stereo not drawn),-15.9%,-16.4,?,-23.0,?,79.4µM*
CC1(C)c2cc(Cl)ccc2-n2c1cc(O)c(-c1ccccc1)c2=O,35.8%,2.7,-13.9%,12.8,-13.8%,-4.6%
COc1cc(-c2n[nH]c(=S)n2-c2ccccc2C(F)(F)F)cc(OC)c1OC,8.1%,-20.3,-16.1%,-11.2,?,3.55µM*
COc1ccc(NC(=O)c2sc3nc[nH]c(=O)c3c2C)cc1Cl,9.1%[57 µM],.,3.2%,.,-8.7%,14.5%[59 µM]
O=C(C[n+]1cc[nH]c1)c1ccc(Cl)cc1,18.8%,13.5,-2.5%,-9.0,-21.1%,-5.4%[59 µM]
Cc1cc(NC(=O)NC(=O)c2ccccc2NC(=O)C(C)N)ccc1Oc1ncc(Br)cn1 (stereo not drawn),43.3%,1.5,.,-3.5,-19.4%,.
